The full ranking holds about 25,000 sequences; the median of “ln(normalized median fluorescence intensity)” is about 9.3, and the highest 2% start at about 10. The sample holds the highest values, similar sequences and a random draw of the others, so the mix is not that of the screen.

Data on 58 sequences can be found in the supplement of paper PMC11417369.

The experiment has as its system PF3D7_0420300 AP2 domain 1 (GST-tagged). The experiment in a line: gcPBM binding intensity (ln(normalized median fluorescence intensity)); higher = stronger DNA binding. The method, boiled down:
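An Agilent 4 × 180k array carrying primer-extended double-stranded 36-bp intergenic genomic probes and negative controls received GST-tagged P. falciparum DNA-binding domains expressed in E. coli, about 25 μg on average, for 1 h. The binding buffer contained 1× PBS, 1% milk, 0.2 mg/ml BSA, 0.5% salmon testes DNA and 0.03% Triton X-100. Binding intensity is the top Masliner-normalised natural-log median intensity across replicate spots of either probe orientation, read after Alexa488 anti-GST antibody staining and a 488 nm scan.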
With AAAAATGTAAAGTGCGTGCACAAAATATTTGGAAAA, the “gcPBM binding intensity (ln)” value is 9.27. As to “TATATATTATTTAAAACACACAAAAAAAAAAATTAT [CACACA_site89]”, the “gcPBM binding intensity (ln)” value amounted to 9.59. Consider GGGAAAATAAATAAAGTGCAGATATTAAAAGTTGTA, for which the “gcPBM binding intensity (ln)” value turned out to be 9.41. Regarding “AAACCGTGGGAGCACACACACACACCGACACATATA [CACACA_site4338]”, the “gcPBM binding intensity (ln)” value was 10.1.

Turning to “AACAAATACAGACACACACACACACCCAAAAAAAAA [CACACA_site515]”, the “gcPBM binding intensity (ln)” value turned out to be 9.99.

For “TAGATATATAGACACACACACATTAATACCTATATT [CACACA_site7605]”, the “gcPBM binding intensity (ln)” value was 10.1.

Regarding “TTACCAAAAACCTCAAGTACAAAAAATCCCTAATAT [XGTACX_site2313]”, the “gcPBM binding intensity (ln)” value stood at 9.37. In the case of “ATAGTATACGGACACACACACACACCGATATATATA [CACACA_site5032]”, the “gcPBM binding intensity (ln)” value was determined as 10.3. Regarding “TATTTTTCCATATGCACACACACCGTATATATAATA [CACACA_site1127]”, the “gcPBM binding intensity (ln)” value was found to be 10. Consider “AAAAAAAAAAAACACACACACACATACACATACATA [CACACA_site2858]”, for which the “gcPBM binding intensity (ln)” value was 10.2. The value for “TATTTATATTTATATACACACATATATACCTATATA [CACACA_site7820]” was 9.48. Turning to “ATTATATATATTTATGCACACAAAATATATTATATA [CACACA_site9244]”, the “gcPBM binding intensity (ln)” value is 9.29. In the case of “TACACCCACCCACATACACACACATACACATATATA [CACACA_site8503]” it was 10.2. The value for “AGAAAAAACAAAAGAGAAATGAAAAAAAAAAAAAAA [XGTACX_negctrl_site482]” was 8.87; that for “ACAGAAAAAAAACACACACACATAATATACATACAT [CACACA_site1932]” was 10.2. Turning to “CCACTGTATGAATGCACACATTCATAGAATTGCTAT [CACACA_site2676]”, the “gcPBM binding intensity (ln)” value amounted to 9.24. Consider “AAAAATCATTTAAGAACACACAAATATTTCCATTAA [CACACA_site1488]”, for which the “gcPBM binding intensity (ln)” value was found to be 9.35.

In the case of “TATATACACATATATAAACACACAAAAAAAAAAAAA [CACACA_site8626]”, the “gcPBM binding intensity (ln)” value was found to be 9.6. For the sequence “TACCTTTATTAATAAAGTACATTAATCTGTGTATAC [XGTACX_site8720]”, the “gcPBM binding intensity (ln)” value was found to be 9.09. Take “AAAATTGTTATTTTATGTACTTATATTTATTTATTT [XGTACX_site3478]”: the “gcPBM binding intensity (ln)” value worked out at 9.53. With “TTTGGCTAGTCAAGTTGTACAAAAAAAAAAAAAAAA [XGTACX_site8382]”, the “gcPBM binding intensity (ln)” value is 8.58.

For the sequence “GGTGTATGTTAAAGGAGTACATATATATATATATAT [XGTACX_site7727]”, the “gcPBM binding intensity (ln)” value was found to be 9.3. Take “TATTTATTAAGACACACACACACACGCACAAAATAA [CACACA_site6254]”: the “gcPBM binding intensity (ln)” value is 10.2. In the case of “AAAAAGTGACTCCTTACACACTTTACATAATTTAGT [CACACA_site4606]”, the “gcPBM binding intensity (ln)” value was 9.46. Regarding “TTTTTATGAATTCTTTTGTTAATAATAATATGTTGT [TGCATGCA_negctrl_site198]”, the “gcPBM binding intensity (ln)” value came to 9.19.

In the case of “AAATGAATAAATAGGTCACACACAAATATATATAAA [CACACA_site8764]”, the “gcPBM binding intensity (ln)” value was determined as 9.91.

As to “ATAATATAGAAACACACACACATATATATATACATT [CACACA_site555]”, the “gcPBM binding intensity (ln)” value was 10.2. The value for “TATATATATAAATACACACACACCCTAAAAATATAT [CACACA_site4970]” was 10.1; that for “AACATACACATATACACACACACATATATACCTATA [CACACA_site6643]” was 10.4; that for “TGCAAAAAATTCCACACACACACACCCATATAAATA [CACACA_site1230]” was 10. Regarding “ATGTGATGTTATATATGTACTTATTTTTTAATAAGG [XGTACX_site1786]”, the “gcPBM binding intensity (ln)” value stood at 9.25. In the case of “AATACATATAAAAGTACACACACACCCATATATATA [CACACA_site8220]”, the “gcPBM binding intensity (ln)” value is 10.2. The value for “AAAAAAATAAATAAGACACACACAAAAAAAAAAAAA [CACACA_site8404]” was 9.97; that for “AAAGCACCCAGGCACACACACAAAGGAAAAGAAAAA [CACACA_site232]” was 9.83; that for “AAAAAAAGAAAAAAAACACACACAAATATAAATAAA [CACACA_site8309]” was 10. In the case of “AAAAATAGACAAAAGAGTACAAGAAAAAAAGGGTTC [XGTACX_site7843]”, the “gcPBM binding intensity (ln)” value was determined as 9.86. Take “ACATGTAAATTTACATGTACATGTAACACTTAATAT [XGTACX_site4575]”: the “gcPBM binding intensity (ln)” value is 9.39.

On to TTTTGTTTTTGTAGAGTGCATAAAGAAGATATGTAT, for which the “gcPBM binding intensity (ln)” value came out at 9.1. “TTTCTTAAAATGTTATGTACATATTTCGTTTCAAAG [XGTACX_site6102]”: the “gcPBM binding intensity (ln)” value came to 9.01. As for “CTTCAATTAAAATTCACACATATAAATTAAAATATT [CACACA_site6129]”, the “gcPBM binding intensity (ln)” value is 9.06. Regarding “TTTCTTATATAAGTGTACTAAAATATATATATGCAA [GTGCAC_negctrl_site546]”, the “gcPBM binding intensity (ln)” value was determined as 9. In the case of “CGTGAATATATGATATGTACTTATAAAAATTTGTGC [XGTACX_site5480]” it was 9.26. The value for “AAAAAAAAAAATATCACACACACATAAATATAAACC [CACACA_site2278]” was 10.2; that for “CAAAAAAACAAACACACACACACACCCATATATATA [CACACA_site3653]” was 10.2; that for “ATATAAATATTAATTACACACAAAAAAAAAAAAAAA [CACACA_site6671]” was 9.35. For “AATTCTTTCATATATTGTACGTATTCCCATAAAATA [XGTACX_site5923]”, the “gcPBM binding intensity (ln)” value was 9.36. For the sequence “AATATGAACAGACACACACACACAAAAAAAAAAAAA [CACACA_site2012]”, the “gcPBM binding intensity (ln)” value came out at 10. The value for “CCATAAAAAGGATACACACACACACCCACATATATA [CACACA_site903]” was 10.2; that for “TTTAATCATATGTTATATAATAAGCCCCCCCCCCAA [CACACA_negctrl_site486]” was 10.4; that for “ATACTAAATGAACACACACACATATATATATATAAT [CACACA_site4232]” was 10.1. In the case of “CGCGCACCCAGACACACACACACACCGATATATATA [CACACA_site8687]” it was 10.2; in that of “TATATCTCATAGTATACACACACACCCACCCACATA [CACACA_site8513]”, 10.3.

Regarding “AAATAATTTGTTGACACACACACACCCATACATATA [CACACA_site2285]”, the “gcPBM binding intensity (ln)” value turned out to be 10.2. For the sequence “TATCTCATAGTATACACACACACACGCGCACATATA [CACACA_site6917]”, the “gcPBM binding intensity (ln)” value amounted to 10.3. “TATATATATATATATACACACACACCCATATATATA [CACACA_site8812]”: the “gcPBM binding intensity (ln)” value turned out to be 9.94.

In the case of “AAAACACAATTTATTACACACATATATTATATATTA [CACACA_site1420]”, the “gcPBM binding intensity (ln)” value worked out at 9.49.

With “AAAAAATTCATATATACACACACGCACATATATATA [CACACA_site4226]”, the “gcPBM binding intensity (ln)” value worked out at 9.84. The value for “TGACATAATGTGTGTAGTACATATATCGTTATTTGA [XGTACX_site5152]” was 9.46.
